Experimental data published in PubChem BioAssay (NCI).
This is part of a sample that, as a whole, favours compounds with a hit. Of some 83,000 tested, about 20% had one in any assay.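 Cells were grown in 96-well plates and exposed to the test compound at a single concentration for 48 hours; results are reported as percent growth, with values below 10 considered active.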 Calls of active or inactive are those of the source.

Legend:
Test in all cases: NCI-60 one-dose screen, 48 h (100 = growth as untreated, 0 = no growth, -100 = all killed)
HCT-15 colon = details: 10 µM unless noted
HT29 colon = details: 10 µM unless noted
SNB-75 CNS = details: 10 µM unless noted
SNB-19 CNS = details: 10 µM unless noted
U251 CNS = details: 10 µM unless noted
PC-3 prostate = details: 10 µM unless noted
SK-MEL-5 melanoma = details: 10 µM unless noted
UACC-62 melanoma = details: 10 µM unless noted
LOX IMVI melanoma = details: 10 µM unless noted
SK-MEL-28 melanoma = details: 10 µM unless noted
SK-MEL-2 melanoma = details: 10 µM unless noted
EKVX NSCLC = details: 10 µM
SN12C renal = details: 10 µM unless noted
UO-31 renal = details: 10 µM unless noted
TK-10 renal = details: 10 µM unless noted
ACHN renal = details: 10 µM unless noted
CAKI-1 renal = details: 10 µM unless noted
A498 renal = details: 10 µM unless noted
CCRF-CEM leukemia = details: 10 µM
MOLT-4 leukemia = details: 10 µM unless noted

Measured: growth

COc1cc(N)c2nccc(C)c2c1OC
inactive: HCT-15 colon 115% | HT29 colon 111% | SNB-75 CNS 103% | SNB-19 CNS 109% | U251 CNS 99.4% | PC-3 prostate 108% | SK-MEL-5 melanoma 101% | UACC-62 melanoma 93.7% | LOX IMVI melanoma 96.2% | SK-MEL-28 melanoma 115% | SK-MEL-2 melanoma 103% | EKVX NSCLC 92.7% | SN12C renal 98.8% | UO-31 renal 164% | TK-10 renal 116% | ACHN renal 110% | CAKI-1 renal 98.4% | A498 renal 93.5% | CCRF-CEM leukemia 101% | MOLT-4 leukemia 80.6%

Oc1ccccc1/C=N/N=C/c1c(O)ccc2ccccc12
active: CCRF-CEM leukemia 7.8%
inactive: HCT-15 colon 70.1% | HT29 colon 100% | SNB-75 CNS 94.2% | SNB-19 CNS 99.4% | U251 CNS 93.2% | PC-3 prostate 83.8% | SK-MEL-5 melanoma 93.1% | UACC-62 melanoma 84.4% | LOX IMVI melanoma 85.2% | SK-MEL-28 melanoma 101% | SK-MEL-2 melanoma 92.4% | EKVX NSCLC 72.1% | SN12C renal 85.1% | UO-31 renal 42.9% | TK-10 renal 101% | ACHN renal 80% | CAKI-1 renal 91.6% | A498 renal 123% | MOLT-4 leukemia 57.7%

c1ccc2[nH]c(-c3ccc(OCCCCCOc4ccc(-c5nc6ccccc6[nH]5)cc4)cc3)nc2c1
inactive: HCT-15 colon 16.7% | SNB-19 CNS 46% | SK-MEL-5 melanoma 37.7% | UACC-62 melanoma 12.8% | SK-MEL-2 melanoma 64% | EKVX NSCLC 87% | SN12C renal 19.8% | UO-31 renal 78% | ACHN renal 35.5% | CAKI-1 renal 94.1% | A498 renal 143%
active: HT29 colon -30.6% | SNB-75 CNS -4.77% | U251 CNS -2.78% | PC-3 prostate -70% | LOX IMVI melanoma -77% | SK-MEL-28 melanoma -71.6% | TK-10 renal -50.9% | CCRF-CEM leukemia -87.9% | MOLT-4 leukemia -19.1%

O=C1/C(=C/c2ccc(Cl)cc2)CCC/C1=C\c1ccc(Cl)cc1
active: HT29 colon 6.8% | LOX IMVI melanoma -67.7%
inactive: HCT-15 colon 80.9% | SNB-75 CNS 90.1% | SNB-19 CNS 92.5% | U251 CNS 14.7% | PC-3 prostate 90.8% | SK-MEL-5 melanoma 84.6% | UACC-62 melanoma 80.5% | SK-MEL-28 melanoma 110% | SK-MEL-2 melanoma 117% | EKVX NSCLC 89.2% | SN12C renal 92% | UO-31 renal 74.1% | TK-10 renal 123% | ACHN renal 95% | CAKI-1 renal 89.4% | A498 renal 105% | CCRF-CEM leukemia 78.1% | MOLT-4 leukemia 80.2%

COc1ccc(C2C3(C#N)C(N)=NC(=C(C#N)C#N)C23C#N)cc1OC (stereo not given)
inactive: HCT-15 colon 114% | HT29 colon 116% | SNB-75 CNS 107% | SNB-19 CNS 106% | U251 CNS 103% | PC-3 prostate 111% | SK-MEL-5 melanoma 105% | UACC-62 melanoma 99.8% | LOX IMVI melanoma 98.7% | SK-MEL-28 melanoma 115% | SK-MEL-2 melanoma 104% | EKVX NSCLC 94.6% | SN12C renal 109% | UO-31 renal 91% | TK-10 renal 114% | ACHN renal 106% | CAKI-1 renal 86.9% | A498 renal 101% | CCRF-CEM leukemia 92.3% | MOLT-4 leukemia 102%

CC1=C(C)C(=O)C(C(C)C2=C(C)C(=O)C(C)=C(C)C2=O)=C(C)C1=O
inactive: HCT-15 colon 99.7% | HT29 colon 68.7% | SNB-75 CNS 96.6% | SNB-19 CNS 99% | U251 CNS 81% | PC-3 prostate 52.4% | SK-MEL-5 melanoma 75% | UACC-62 melanoma 85% | LOX IMVI melanoma 81% | SK-MEL-28 melanoma 117% | SK-MEL-2 melanoma 97.8% | EKVX NSCLC 61.7% | SN12C renal 120% | UO-31 renal 83.8% | TK-10 renal 75.7% | ACHN renal 110% | CAKI-1 renal 142% | A498 renal 84.6% | CCRF-CEM leukemia 67.4% | MOLT-4 leukemia 32.9%

O=S(=O)(O)CCI
inactive: HCT-15 colon 108% | HT29 colon 116% | SNB-75 CNS 98% | SNB-19 CNS 102% | U251 CNS 110% | PC-3 prostate 95.7% | SK-MEL-5 melanoma 91.2% | UACC-62 melanoma 101% | LOX IMVI melanoma 97.8% | SK-MEL-28 melanoma 113% | SK-MEL-2 melanoma 102% | EKVX NSCLC 119% | SN12C renal 105% | UO-31 renal 95.4% | TK-10 renal 95.7% | ACHN renal 112% | CAKI-1 renal 107% | A498 renal 90.7% | CCRF-CEM leukemia 106% | MOLT-4 leukemia 120%

CSC1=Nc2c(c(C)c(-c3ccccc3)n2CCCCl)C2=NC(=O)CN12
inactive: HCT-15 colon 64.9% | HT29 colon 23.5% | SNB-75 CNS 21.2% | SNB-19 CNS 81.2% | U251 CNS 51.6% | PC-3 prostate 68.9% | SK-MEL-5 melanoma 50.7% | UACC-62 melanoma 36.7% | LOX IMVI melanoma 49.8% | SK-MEL-28 melanoma 55.9% | SK-MEL-2 melanoma 75.4% | EKVX NSCLC 54.2% | SN12C renal 86.3% | UO-31 renal 57.2% | TK-10 renal 105% | ACHN renal 88.3% | CAKI-1 renal 57.7% | A498 renal 46.9% | CCRF-CEM leukemia 51.9% | MOLT-4 leukemia 50.6%

COC(=O)c1ccc2[nH]c(O)c(C(=Nc3ccc(N(C)C(=O)CN4CCN(C)CC4)cc3)c3ccc(N)cc3)c2c1
inactive: HCT-15 colon 99.4% | HT29 colon 42.6% | SNB-75 CNS 42.5% | SNB-19 CNS 83.9% | U251 CNS 82.2% | PC-3 prostate 83.4% | SK-MEL-5 melanoma 85.2% | UACC-62 melanoma 110% | LOX IMVI melanoma 74.6% | SK-MEL-28 melanoma 87.1% | SK-MEL-2 melanoma 93.1% | EKVX NSCLC 95.5% | SN12C renal 50.4% | UO-31 renal 75.6% | TK-10 renal 76.4% | ACHN renal 94.7% | CAKI-1 renal 63.9% | A498 renal 92.7% | CCRF-CEM leukemia 60.4% | MOLT-4 leukemia 52.3%

COC(=O)Nc1nc2ccc(C(=O)c3ccccc3N(C)C3COC3)cc2[nH]1
active: HT29 colon 9.07% | A498 renal 9.85% | CCRF-CEM leukemia 8.11%
inactive: HCT-15 colon 23.5% | SNB-75 CNS 16.4% | SNB-19 CNS 37.8% | U251 CNS 21.4% | PC-3 prostate 23% | SK-MEL-5 melanoma 22.6% | UACC-62 melanoma 27% | LOX IMVI melanoma 30.8% | SK-MEL-28 melanoma 63.6% | SK-MEL-2 melanoma 24.2% | EKVX NSCLC 53.6% | SN12C renal 44.1% | UO-31 renal 39.9% | TK-10 renal 59.5% | ACHN renal 40.5% | CAKI-1 renal 45.2% | MOLT-4 leukemia 30.3%

CN1CCN(Cc2ccc(NC(=O)c3cncc(C#Cc4c(N)ncc5ccc(F)cc45)c3)cc2C(F)(F)F)CC1
inactive: HCT-15 colon 25.9% | SNB-75 CNS 15.5% | SNB-19 CNS 74.3% | U251 CNS 43.3% | PC-3 prostate 43.7% | UACC-62 melanoma 22.8% | EKVX NSCLC 50.7% | SN12C renal 36.4% | TK-10 renal 11.5% | CAKI-1 renal 25.2% | A498 renal 15%
active: HT29 colon -60.1% | SK-MEL-5 melanoma -93.1% | LOX IMVI melanoma -8.63% | SK-MEL-28 melanoma -84.9% | SK-MEL-2 melanoma -33% | UO-31 renal -78.9% | ACHN renal -93.6% | CCRF-CEM leukemia 0.436% | MOLT-4 leukemia 9.77%

COc1ccc(Cn2cc3c(c2-c2ccccc2)CCc2cnoc2-3)cc1N
inactive: HCT-15 colon 20% | HT29 colon 10.5% | SNB-75 CNS 29.1% | SNB-19 CNS 44.5% | U251 CNS 24.8% | PC-3 prostate 23.7% | UACC-62 melanoma 42.4% | LOX IMVI melanoma 31.4% | SK-MEL-28 melanoma 63.6% | SK-MEL-2 melanoma 41% | EKVX NSCLC 16.5% | SN12C renal 36.2% | UO-31 renal 29.7% | TK-10 renal 76.2% | ACHN renal 31% | CCRF-CEM leukemia 18% | MOLT-4 leukemia 25.3%
active: SK-MEL-5 melanoma 8.52% | CAKI-1 renal 7.24% | A498 renal 1.34%

COc1ccc(Cn2cc3c(c2-c2ccc(OC)cc2)CCc2cnoc2-3)cc1
active: HT29 colon 7.18% | A498 renal 3.78% | CCRF-CEM leukemia 9.28%
inactive: HCT-15 colon 14.2% | SNB-75 CNS 11.4% | SNB-19 CNS 45.5% | U251 CNS 24% | PC-3 prostate 24.8% | SK-MEL-5 melanoma 10.6% | UACC-62 melanoma 44% | LOX IMVI melanoma 32.2% | SK-MEL-28 melanoma 51.2% | SK-MEL-2 melanoma 31% | EKVX NSCLC 49.4% | SN12C renal 26.5% | UO-31 renal 25.7% | TK-10 renal 69.1% | ACHN renal 30.7% | CAKI-1 renal 14.8% | MOLT-4 leukemia 23.7%

CCOc1ccc2nc3ccc(Cl)cc3nc2c1
inactive: HCT-15 colon 97.1% | HT29 colon 90.5% | SNB-75 CNS 108% | SNB-19 CNS 97.7% | U251 CNS 96.4% | PC-3 prostate 99.9% | SK-MEL-5 melanoma 67.1% | UACC-62 melanoma 79.4% | LOX IMVI melanoma 101% | SK-MEL-28 melanoma 113% | SK-MEL-2 melanoma 97.5% | EKVX NSCLC 75% | SN12C renal 100% | UO-31 renal 74.9% | TK-10 renal 95.1% | ACHN renal 94.6% | CAKI-1 renal 124% | A498 renal 83.3% | MOLT-4 leukemia 50.8%
active: CCRF-CEM leukemia -0.816%

CCOC(=O)NC1=NCC(C)(C)S1
inactive: HCT-15 colon 104% | HT29 colon 91.3% | SNB-75 CNS 91.2% | SNB-19 CNS 98.1% | U251 CNS 101% | PC-3 prostate 93.6% | SK-MEL-5 melanoma 98.3% | UACC-62 melanoma 93.6% | LOX IMVI melanoma 94.4% | SK-MEL-28 melanoma 99.9% | SK-MEL-2 melanoma 102% | EKVX NSCLC 98.2% | SN12C renal 93.8% | UO-31 renal 86.9% | TK-10 renal 98.4% | ACHN renal 107% | CAKI-1 renal 99.7% | A498 renal 68.4% | CCRF-CEM leukemia 98.4% | MOLT-4 leukemia 83.8%

CCCC(CCC)Oc1ccc(CCCC2=C(O)c3ccccc3C(=O)C2=O)cc1
active: LOX IMVI melanoma 5.38%
inactive: HCT-15 colon 21.7% | HT29 colon 25.8% | SNB-75 CNS 46.1% | SNB-19 CNS 28.2% | U251 CNS 27.1% | PC-3 prostate 27.7% | SK-MEL-5 melanoma 13.1% | UACC-62 melanoma 30.4% | SK-MEL-28 melanoma 59.2% | SK-MEL-2 melanoma 27.7% | EKVX NSCLC 26.3% | SN12C renal 45.5% | UO-31 renal 47.3% | TK-10 renal 36.2% | ACHN renal 29.9% | CAKI-1 renal 64.4% | A498 renal 31% | CCRF-CEM leukemia 36.1% | MOLT-4 leukemia 38.1%
